Bioassay records from PubChem BioAssay.
NIH3T3 tox: cytotoxic compounds in NIH 3T3 cells. 94,000 tested, 4.3% active. Potency, µM (highest dose often 96.7 µM), without a hit: top-dose activity change, negative = cytotoxicity, most hits filed as inhibitors. NIH 3T3 viability, CellTiter-Glo ATP luminescence, 48-72 h. AID 1345082; note: % is set by controls: 0 for no effect and ±100 for the full control effect; nearly all actives have a fitted effect of over 55% in size
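Cytotoxicity is measured as loss of cellular ATP: NIH 3T3 cells (400/well) are exposed to compound for 48 or 72 hr at 37 °C, then CellTiter-Glo luminescence is imaged after 10 min at room temperature.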
HEK cytotox: HEK 293 cell cytotoxicity | HEK 293 viability, ATP luminescence (CellTiter-Glo), 48-72 h | Potency, µM (top dose mostly 115 µM), for the others: at the top dose activity change, negative = cytotoxicity, most hits filed as inhibitors | 94,000 tested, 6.6% active; note: % is set by controls: 0 for no effect and ±100 for the full control effect; nearly all actives have a fitted effect of over 60% in size
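HEK 293 seeded at 250 cells/well receive compound via pintool. After 48 or 72 hr at 37 degree Celsius, 5% CO2 and 95% humidity, CellTiter-Glo is dispensed and luminescence read following 10 min at room temperature.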
FLuc inh-1: blocks purified firefly luciferase enzyme activity. 76,000 tested, 2.5% active. purified P. pyralis luciferase, luminescence, biochemical. Potency, µM (top dose mostly 115 µM), usual class: inhibitors. AID 1347043; note: % is set by controls: 0 for no effect and ±100 for the full control effect; nearly all actives have a fitted effect of over 65% in size
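Biochemical qHTS: compound (6-point titration) added to 10uM D-luciferin plus 10uM ATP in Tris acetate pH 7.5 buffer with Mg, Tween-20 and BSA, then purified enzyme at 10nM; light output imaged.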
NPR1 antag: antagonists of human natriuretic peptide receptor Npr1. Potency, µM (series often up to 46.3 µM), for the others: at the top dose activity change, negative = inhibition, hits mostly inhibitors. P16066. HEK293 hNpr1 GloSensor cGMP, ANP-stimulated luminescence. 76,000 tested, 1.6% active. AID 1347048; calls by dose curve; note: % is set by controls: 0 for no effect and ±100 for the full control effect; nearly all actives have a fitted effect of over 60% in size
Target sequence (P16066 whole entry, looked up): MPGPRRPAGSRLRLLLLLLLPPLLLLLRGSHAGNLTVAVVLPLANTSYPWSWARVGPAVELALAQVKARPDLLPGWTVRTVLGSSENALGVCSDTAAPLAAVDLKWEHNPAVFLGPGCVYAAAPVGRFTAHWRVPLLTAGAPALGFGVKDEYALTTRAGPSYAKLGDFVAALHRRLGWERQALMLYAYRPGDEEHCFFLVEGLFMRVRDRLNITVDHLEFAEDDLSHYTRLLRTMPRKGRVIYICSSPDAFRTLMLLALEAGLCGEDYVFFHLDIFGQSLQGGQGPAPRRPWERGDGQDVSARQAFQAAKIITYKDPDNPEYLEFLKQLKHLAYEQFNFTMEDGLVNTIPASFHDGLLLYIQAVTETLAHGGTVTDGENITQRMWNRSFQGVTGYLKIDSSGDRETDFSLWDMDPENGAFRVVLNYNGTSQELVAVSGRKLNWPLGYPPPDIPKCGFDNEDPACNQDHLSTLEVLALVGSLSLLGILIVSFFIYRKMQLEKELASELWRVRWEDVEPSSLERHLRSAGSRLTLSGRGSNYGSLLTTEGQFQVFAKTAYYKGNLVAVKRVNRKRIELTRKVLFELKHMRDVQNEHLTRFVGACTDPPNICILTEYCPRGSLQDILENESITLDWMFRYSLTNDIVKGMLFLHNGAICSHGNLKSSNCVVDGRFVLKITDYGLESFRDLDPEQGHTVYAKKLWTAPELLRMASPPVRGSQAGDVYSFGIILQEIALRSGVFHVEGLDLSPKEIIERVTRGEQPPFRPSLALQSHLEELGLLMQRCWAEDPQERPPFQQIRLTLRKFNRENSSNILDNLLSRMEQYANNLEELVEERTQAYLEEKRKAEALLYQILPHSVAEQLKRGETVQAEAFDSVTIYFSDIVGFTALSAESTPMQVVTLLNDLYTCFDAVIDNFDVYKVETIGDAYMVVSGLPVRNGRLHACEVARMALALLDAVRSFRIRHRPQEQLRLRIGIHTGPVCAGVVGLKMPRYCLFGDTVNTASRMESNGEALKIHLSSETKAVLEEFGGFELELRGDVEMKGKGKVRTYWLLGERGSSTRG
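HEK293 cells stably expressing human Npr1 and cGMP GloSensor pGS-40F, loaded 2 h with 2% GloSensor reagent, given compound 30 min at room temperature. Luminescence read before and 20 min after 0.1 nM hNppA.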
FLuc SDR no ATP: stabilizes firefly luciferase without ATP; shares compounds with FLuc inh-1; AID 1963318; Purified FLuc-C-HiBiT, Nano-Glo HiBiT luminescence, no ATP; Potency, µM (highest dose often 32.7 µM), inactives show at the top dose activation (signal gain), hits mostly activators; 1,300 tested, 7.8% active; note: nearly all actives have a fitted effect of over 55% in size
FLuc SDR ATP: firefly luciferase binding stabilization, ATP added. Potency, µM (series often up to 32.7 µM), inactives show top-dose activation (gain of signal), hits mostly activators. 1,300 tested, 8.7% active. AID 1963319. purified FLuc-C-HiBiT + ATP, HiBiT complementation luminescence. shares compounds with FLuc inh-1;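 note: signal reports ligand binding via conformational change of the enzyme rather than luciferase catalysis; % of control where 0% means no effect; nearly all actives have a fitted effect of over 55% in size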
FLuc inh-2: inhibitors of firefly luciferase enzymatic activity | shares compounds with FLuc inh-1 | purified FLuc-C-HiBiT enzyme, luciferin luminescence | Potency, µM (doses to about 32.7 µM), for inactives: at the top dose activity change, negative = inhibition, hits mostly inhibitors | 1,300 tested, 42% active | AID 1963320; note: % is set by controls: 0 for no effect and ±100 for the full control effect; nearly all actives have a fitted effect of over 70% in size
Active calls of the source: *; [ ] = dose if it differs, or a comment. This is a sample that favours compounds with a hit; in the whole collection about 11% have one here. Unless noted, calls come from the whole dose curve; as a rule, active = well fitted curve in the direction sought with a large enough effect; inconclusive = small, poorly fitted or top-dose-only effect, or another doubt; inactive = no such curve, though single readings can be large; an effect the other way counts as inactive or inconclusive. Potency is the fitted concentration of half-maximal effect.

Cc1ccc(C)c(CN2C[C@@H]3C(=O)N(CCN4CCc5ccccc5C4)C(=O)[C@@H]3C2)c1 was read as NIH3T3 tox inconclusive, HEK cytotox inconclusive, FLuc inh-1 inactive and NPR1 antag -10%.
`CCc1ccc(-c2nc(C3CC(=O)N(c4ccc(OC)cc4)C3)no2)cc1` (stereo not drawn) gave NIH3T3 tox inconclusive, HEK cytotox inconclusive, FLuc inh-1 inactive and NPR1 antag -22%.
For Clc1cccc(-n2ncc3c(N4CCC(Cc5ccccc5)CC4)ncnc32)c1 the results were FLuc SDR no ATP 10%, FLuc SDR ATP 7% and FLuc inh-2 -4%.
Cc1ccc2nc(-c3ccc(NC(=O)c4ccccc4S(C)(=O)=O)cc3)sc2c1 was read as FLuc SDR no ATP 13%, FLuc SDR ATP 13% and FLuc inh-2 inconclusive.
O=C(CSc1nccn1Cc1ccco1)Nc1ccc(OC(F)(F)F)cc1 was read as FLuc SDR no ATP 13%, FLuc SDR ATP 11% and FLuc inh-2 inconclusive.
O=C1CC2(CCN(CC3CC3)CC2)Oc2cc(Cl)ccc21 was read as NIH3T3 tox -12%[138 µM], HEK cytotox inconclusive, FLuc inh-1 3.2µM*, NPR1 antag inconclusive, FLuc SDR no ATP 14%[49.3 µM], FLuc SDR ATP 19%[49.3 µM] and FLuc inh-2 inconclusive.
Screening Cc1ccc(-c2cc3c(=O)n(CCNC(=O)c4cccc5[nH]ccc45)ccn3n2)cc1C returned NIH3T3 tox 32µM*, HEK cytotox 35µM*, FLuc inh-1 5.6µM*, NPR1 antag -15%, FLuc SDR no ATP 23%, FLuc SDR ATP 15% and FLuc inh-2 7.9µM*.
`CCn1cc(-c2cc3c(cn2)CN(Cc2ccncc2)CCN3)cn1` gave NIH3T3 tox -37%[138 µM], HEK cytotox inconclusive, FLuc inh-1 inconclusive and NPR1 antag -1%[70.6 µM].
For CC(C)c1ccc(NC(=O)C2CCN(C(=O)c3ncn4c3COC(c3ccccc3)C4)CC2)cc1 (stereo not drawn) the results were NIH3T3 tox inactive, HEK cytotox 6%, FLuc inh-1 2.5µM*, NPR1 antag -23%, FLuc SDR no ATP 13%, FLuc SDR ATP inconclusive and FLuc inh-2 3.5µM*.
For COc1cccc(Nc2nc(-c3ccccc3)no2)c1 the results were NIH3T3 tox 45µM*, HEK cytotox inconclusive, FLuc inh-1 0.79µM*, NPR1 antag 8.9µM*, FLuc SDR no ATP inconclusive, FLuc SDR ATP inconclusive and FLuc inh-2 6.2µM*.
`COc1ccccc1CN1CC[C@@H](CO)N(C)c2nc(C)ccc2C1` gave NIH3T3 tox inconclusive, HEK cytotox inconclusive, FLuc inh-1 inactive and NPR1 antag -12%[70.6 µM].
`Cc1ccc(-n2ncc3c(NC4CCCCC4)ncnc32)cc1Cl` gave FLuc SDR no ATP 33%, FLuc SDR ATP inconclusive and FLuc inh-2 2.8µM*.
COc1cc(CNC(C)C)ccc1OCC(O)CN1CCSCC1 (stereo not drawn) was read as NIH3T3 tox 4%, HEK cytotox -6%, FLuc inh-1 inactive and NPR1 antag 5%.
CCOc1cccc(CNC(=O)c2ccc3c(c2)N(S(=O)(=O)c2ccccc2)CC3)c1 was read as NIH3T3 tox -18%, HEK cytotox inconclusive, FLuc inh-1 inactive and NPR1 antag -4%.
CCOCCCNc1ncnc2c1CN(C1CCCCC1)C(=O)CN2C was read as NIH3T3 tox -28% and HEK cytotox -11%.
`c1ccc(CCCc2noc(-c3ccc(NCc4ccccn4)nc3)n2)cc1` gave NIH3T3 tox -18%, HEK cytotox inconclusive, FLuc inh-1 13µM*, NPR1 antag inconclusive, FLuc SDR no ATP 10%, FLuc SDR ATP 8% and FLuc inh-2 -10%.
`Cc1c(C(=O)NCc2cccc(Br)c2)oc2ccc3c(c12)C(=O)CC(C)(C)O3` gave FLuc SDR no ATP 17%, FLuc SDR ATP 10% and FLuc inh-2 inconclusive.
`Nc1cccc(-c2ccc(N3CCCCC3)nn2)c1` gave NIH3T3 tox 35µM*, HEK cytotox 35µM*, FLuc inh-1 0.4µM*, NPR1 antag 4µM*, FLuc SDR no ATP 1.6µM*, FLuc SDR ATP 1.2µM* and FLuc inh-2 0.56µM*.
For CC1CCC(NC(=O)C2CCN(C(=O)c3ncn4c3COC(c3ccccc3)C4)CC2)CC1 (stereo not drawn) the results were NIH3T3 tox inactive, HEK cytotox 4%, FLuc inh-1 2.8µM*, NPR1 antag 0%, FLuc SDR no ATP 12%, FLuc SDR ATP 3.1µM* and FLuc inh-2 2.5µM*.
For CN(CC1CCOC1)C(=O)Nc1ccc(Cl)cc1F (stereo not drawn) the results were NIH3T3 tox inactive, HEK cytotox 2%, FLuc inh-1 inactive and NPR1 antag 6%.
`COc1ccccc1Nc1ccnc(N2CCC[C@H]2C(=O)NCc2cccs2)n1` gave NIH3T3 tox -29% and HEK cytotox inconclusive.
Screening CCc1ccc(NC(=O)N2CCCC(c3noc(COc4ccccc4)n3)C2)cc1 (stereo not drawn) returned NIH3T3 tox inconclusive, HEK cytotox inconclusive, FLuc inh-1 1.4µM*, NPR1 antag inconclusive, FLuc SDR no ATP inconclusive, FLuc SDR ATP inconclusive and FLuc inh-2 2.8µM*.
For COc1ccc(NC(=O)c2cccc3c2CCN3C(=O)Nc2ccc(F)cc2)c(C)c1 the results were NIH3T3 tox -13%, HEK cytotox -27%, FLuc inh-1 2.2µM*, NPR1 antag 11µM*, FLuc SDR no ATP 13%, FLuc SDR ATP 0.7µM* and FLuc inh-2 0.56µM*.
For CCC(=O)NCCC1CCN(C(=O)Nc2ccc(C)c(F)c2)CC1 the results were NIH3T3 tox -3%, HEK cytotox 9%, FLuc inh-1 11µM*, NPR1 antag -3%, FLuc SDR no ATP inconclusive, FLuc SDR ATP inconclusive and FLuc inh-2 inconclusive.
Cc1ccccc1CCNC(=O)c1ccc2c(c1)nc1n2CCCCC1 was read as FLuc SDR no ATP 2.8µM*, FLuc SDR ATP inconclusive and FLuc inh-2 0.88µM*.
